# Reference: PubChem BioAssay (NCI)
# The panel holds about 79,000 compounds, 15% with a hit somewhere; the sample as a whole holds those more often. Values without a mark were called inactive. Calls of active or inactive are those of the source. Rule as the data show it: active = growth inhibition above about 70%; inactive = the rest. Starred links: 1 amine or outer side, 2 acyl side, 3 side chain; linkers in the order of their positions; H or OH if unused. Positions of bridges follow the written chain, without caps; N, C: chain ends. Non-standard residues stand in square brackets, D forms with d. Residues, ends and D or L forms follow the SMILES beside them. Chains are numbered I, II in the order given. Actinocin(9to1) = Cc1c2oc3c(C)ccc(C(=O)[*:1])c3nc-2c(C(=O)[*:2])c(N)c1=O; aThr = C[C@H](O)[C@H](N)C(=O)O; NMeV = CN[C@H](C(=O)O)C(C)C; Sar = CNCC(=O)O
# Experiments:
# [1] = NCI Yeast Anticancer Drug Screen. Data for the sgs1 strain (AID 173);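 also: 0% = growth of vehicle-only control cultures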; settings: S. cerevisiae sgs1 mutant, stronger effect = higher value
# In short: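 Screen format: yeast with repair or checkpoint alterations, compound exposure, growth read relative to vehicle.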
# [2] = NCI Yeast Anticancer Drug Screen. Data for the wt1 strain (AID 149);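 also: 0% = growth of vehicle-treated wt1 cultures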; settings: S. cerevisiae wt1 strain (SPY 50644) growth inhibition, stronger effect = higher value
# In short: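 Yeast wt1 strain exposed to compounds; growth inhibition measured relative to vehicle-treated controls.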
# [3] = NCI Yeast Anticancer Drug Screen. Data for the rad50EPP+ strain (AID 151);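 also: 0% = growth of vehicle-treated control cultures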; settings: S. cerevisiae rad50 mutant strain, stronger effect = higher value
# In short: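 In this screen, rad50EPP+ yeast were exposed to compounds. Growth inhibition was scored against vehicle-treated controls.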
# [4] = NCI Yeast Anticancer Drug Screen. Data for the rad50 strain (AID 155);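 also: 0% = growth of vehicle-only cultures of the same strain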; settings: S. cerevisiae rad50 strain growth inhibition, stronger effect = higher value
# In short: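 Yeast carrying a defined DNA repair defect were exposed to test compounds, and growth was compared with vehicle-treated controls to give percent inhibition.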
# [5] = NCI Yeast Anticancer Drug Screen. Data for the mec2-1 strain (AID 157); settings: S. cerevisiae mec2-1 strain, stronger effect = higher value
# In short: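 Vehicle-treated cultures served as reference for growth inhibition of compound-exposed mec2-1 yeast.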
# [6] = NCI Yeast Anticancer Drug Screen. Data for the rad14 strain (AID 159);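 also: 0% = growth of vehicle-treated control cultures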; settings: S. cerevisiae rad14 strain growth inhibition, stronger effect = higher value
# In short: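 Yeast cells carrying a defined DNA-repair defect were exposed to compounds, and growth inhibition was calculated relative to vehicle-treated control cultures.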
# [7] = NCI Yeast Anticancer Drug Screen. Data for the sgs1 mgt1 strain (AID 161);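 also: 0% = growth of cultures given vehicle only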; settings: S. cerevisiae sgs1 mgt1 strain, stronger effect = higher value
# In short: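 Inhibition of yeast growth, normalised to vehicle-treated controls, is reported for a strain bearing genetic alterations in DNA damage repair.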
# [8] = NCI Yeast Anticancer Drug Screen. Data for the CLN2oe strain (AID 163);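 also: 0% = growth of vehicle-only control cultures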; settings: S. cerevisiae CLN2oe strain, stronger effect = higher value
# In short: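 Inhibition relative to vehicle-treated yeast is reported. Cells: strain with genetic alteration in cell-cycle control, grown with compound.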
# [9] = NCI Yeast Anticancer Drug Screen. Data for the cln2 rad14 strain (AID 165);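 also: 0% = growth equal to vehicle treated cultures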; settings: S. cerevisiae cln2 rad14 strain, stronger effect = higher value
# In short: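 Each compound was tested on cln2 rad14 yeast. Inhibition of growth was calculated against vehicle-exposed controls.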
# [10] = NCI Yeast Anticancer Drug Screen. Data for the bub3 strain (AID 167); settings: S. cerevisiae bub3 mutant strain, stronger effect = higher value
# In short: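 Compounds were applied to a genetically altered yeast strain carrying a cell-cycle control defect. Growth inhibition was scored against vehicle-treated controls.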
# [11] = NCI Yeast Anticancer Drug Screen. Data for the wt2 strain (AID 169);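 also: 0% = growth of vehicle-treated yeast cultures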; settings: S. cerevisiae wt2 strain growth inhibition, stronger effect = higher value
# In short: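 Inhibition of yeast growth was determined after compound treatment, normalised to controls receiving only vehicle.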
# [12] = NCI Yeast Anticancer Drug Screen. Data for the mlh1 strain (AID 171);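 also: 0% = growth of vehicle-treated control cultures of the same strain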; settings: S. cerevisiae mlh1 strain growth inhibition, stronger effect = higher value
# In short: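 Vehicle-normalised growth inhibition of a repair- or checkpoint-altered yeast strain following compound treatment.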
# [13] = NCI Yeast Anticancer Drug Screen. Data for the mlh1 rad18 strain (AID 175); settings: S. cerevisiae mlh1 rad18 strain growth inhibition, stronger effect = higher value
# In short: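 Vehicle-treated cultures served as the reference for growth inhibition in a yeast strain carrying DNA damage repair alterations exposed to each compound.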
# [14] = NCI Yeast Anticancer Drug Screen. Data for the rad18 strain (AID 177); settings: S. cerevisiae rad18 mutant growth inhibition, stronger effect = higher value
# In short: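 Test articles were incubated with altered yeast defective in DNA damage repair. Results are given as inhibition of growth versus vehicle.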
# [15] = at 5.0 µM (retest, dose inferred, filed as 0.5)
# [16] = at 50.0 µM (retest, dose inferred, filed as 5.0)
smiles,measurement,setting,value
Cc1ccc(C(C)C)c(C(=C2C=CC(=[N+](C)C)C=C2)c2c(C(C)C)ccc(C)c2O)c1O,growth inhibition,[1]; at 1.2 µM,0%
same,growth inhibition,[1]; at 3.7 µM,14%
same,growth inhibition,[1]; at 11.0 µM,97% (active)
same,growth inhibition,[1]; at 33.0 µM,94% (active)
same,growth inhibition,[1]; at 100.0 µM,82% (active)
CCCC(=O)OC(OC(=O)CCC)c1ccc([N+](=O)[O-])o1,growth inhibition,[2]; at 1.2 µM,-3%
same,growth inhibition,[2]; at 3.7 µM,-2%
same,growth inhibition,[2]; at 11.0 µM,-1%
same,growth inhibition,[2]; at 33.0 µM,2%
same,growth inhibition,[2]; at 100.0 µM,11%
same,growth inhibition,[3]; at 1.2 µM,2%
same,growth inhibition,[3]; at 3.7 µM,15%
same,growth inhibition,[3]; at 11.0 µM,46%
same,growth inhibition,[3]; at 33.0 µM,83% (active)
same,growth inhibition,[3]; at 100.0 µM,93% (active)
same,growth inhibition,[4]; at 1.2 µM,-2%
same,growth inhibition,[4]; at 3.7 µM,-1%
same,growth inhibition,[4]; [15],22%
same,growth inhibition,[4]; at 11.0 µM,10%
same,growth inhibition,[4]; at 33.0 µM,47%
same,growth inhibition,[4]; [16],34%
same,growth inhibition,[4]; at 50.0 µM,63.9%
same,growth inhibition,[4]; at 100.0 µM,83% (active)
same,growth inhibition,[5]; at 1.2 µM,-4%
same,growth inhibition,[5]; at 3.7 µM,-1%
same,growth inhibition,[5]; [15],17%
same,growth inhibition,[5]; at 11.0 µM,2%
same,growth inhibition,[5]; at 33.0 µM,5%
same,growth inhibition,[5]; [16],8%
same,growth inhibition,[5]; at 50.0 µM,-1.45%
same,growth inhibition,[5]; at 100.0 µM,20%
same,growth inhibition,[6]; at 1.2 µM,-6%
same,growth inhibition,[6]; at 3.7 µM,-4%
same,growth inhibition,[6]; at 11.0 µM,1%
same,growth inhibition,[6]; at 33.0 µM,7%
same,growth inhibition,[6]; at 100.0 µM,26%
same,growth inhibition,[7]; [15],14%
same,growth inhibition,[7]; [16],55%
same,growth inhibition,[7]; at 50.0 µM,53.4%
same,growth inhibition,[8]; at 1.2 µM,-1%
same,growth inhibition,[8]; at 3.7 µM,-8%
same,growth inhibition,[8]; at 11.0 µM,-10%
same,growth inhibition,[8]; at 33.0 µM,-5%
same,growth inhibition,[8]; at 100.0 µM,8%
same,growth inhibition,[9]; [15],1%
same,growth inhibition,[9]; [16],8%
same,growth inhibition,[9]; at 50.0 µM,12.1%
same,growth inhibition,[10]; at 1.2 µM,-4%
same,growth inhibition,[10]; at 3.7 µM,-5%
same,growth inhibition,[10]; [15],2%
same,growth inhibition,[10]; at 11.0 µM,-4%
same,growth inhibition,[10]; at 33.0 µM,-3%
same,growth inhibition,[10]; [16],7%
same,growth inhibition,[10]; at 50.0 µM,14.4%
same,growth inhibition,[10]; at 100.0 µM,3%
same,growth inhibition,[11]; at 1.2 µM,-3%
same,growth inhibition,[11]; at 3.7 µM,-3%
same,growth inhibition,[11]; at 11.0 µM,-3%
same,growth inhibition,[11]; at 33.0 µM,1%
same,growth inhibition,[11]; at 100.0 µM,11%
same,growth inhibition,[12]; at 1.2 µM,-5%
same,growth inhibition,[12]; at 3.7 µM,-2%
same,growth inhibition,[12]; at 11.0 µM,0%
same,growth inhibition,[12]; at 33.0 µM,7%
same,growth inhibition,[12]; at 100.0 µM,20%
same,growth inhibition,[13]; [15],22%
same,growth inhibition,[13]; [16],71% (active)
same,growth inhibition,[13]; at 50.0 µM,35.1%
same,growth inhibition,[14]; at 1.2 µM,1%
same,growth inhibition,[14]; at 3.7 µM,14%
same,growth inhibition,[14]; at 11.0 µM,42%
same,growth inhibition,[14]; at 33.0 µM,85% (active)
same,growth inhibition,[14]; at 100.0 µM,94% (active)
"Cc1c2oc3c(C)ccc(C(=O)N[C@@H]4C(=O)N[C@H](C(C)C)C(=O)N5CCC[C@H]5C(=O)N(C)CC(=O)N(C)[C@@H](C(C)C)C(=O)O[C@H]4C)c3nc-2c(C(=O)N[C@@H]2C(=O)N[C@H](C(C)C)C(=O)N3CCC[C@H]3C(=O)N(C)CC(=O)N(C)[C@@H](C(C)C)C(=O)O[C@H]2C)c(N)c1=O (I: [aThr][dV]P[Sar][NMeV] / II: [aThr][dV]P[Sar][NMeV]; ester I:1-I:C, II:1-II:C; linker I:N-II:N via Actinocin(9to1))",growth inhibition,[2]; at 1.2 µM,0%
same,growth inhibition,[2]; at 3.7 µM,19%
same,growth inhibition,[2]; at 11.0 µM,58%
same,growth inhibition,[2]; at 33.0 µM,95% (active)
same,growth inhibition,[2]; at 100.0 µM,95% (active)
same,growth inhibition,[3]; at 1.2 µM,2%
same,growth inhibition,[3]; at 3.7 µM,53%
same,growth inhibition,[3]; at 11.0 µM,94% (active)
same,growth inhibition,[3]; at 33.0 µM,97% (active)
same,growth inhibition,[3]; at 100.0 µM,99% (active)
same,growth inhibition,[4]; at 1.2 µM,9%
same,growth inhibition,[4]; at 3.7 µM,59%
same,growth inhibition,[4]; [15],65%
same,growth inhibition,[4]; at 11.0 µM,92% (active)
same,growth inhibition,[4]; at 33.0 µM,98% (active)
same,growth inhibition,[4]; [16],98% (active)
same,growth inhibition,[4]; at 50.0 µM,91.2% (active)
same,growth inhibition,[4]; at 100.0 µM,99% (active)
same,growth inhibition,[5]; at 1.2 µM,1%
same,growth inhibition,[5]; at 3.7 µM,29%
same,growth inhibition,[5]; [15],53%
same,growth inhibition,[5]; at 11.0 µM,84% (active)
same,growth inhibition,[5]; at 33.0 µM,97% (active)
same,growth inhibition,[5]; [16],99% (active)
same,growth inhibition,[5]; at 50.0 µM,93% (active)
same,growth inhibition,[5]; at 100.0 µM,98% (active)
same,growth inhibition,[6]; at 1.2 µM,3%
same,growth inhibition,[6]; at 3.7 µM,32%
same,growth inhibition,[6]; at 11.0 µM,75% (active)
same,growth inhibition,[6]; at 33.0 µM,97% (active)
same,growth inhibition,[6]; at 100.0 µM,98% (active)
same,growth inhibition,[7]; [15],24%
same,growth inhibition,[7]; [16],97% (active)
same,growth inhibition,[7]; at 50.0 µM,92.5% (active)
same,growth inhibition,[8]; at 1.2 µM,8%
same,growth inhibition,[8]; at 3.7 µM,32%
same,growth inhibition,[8]; at 11.0 µM,94% (active)
same,growth inhibition,[8]; at 33.0 µM,97% (active)
same,growth inhibition,[8]; at 100.0 µM,99% (active)
same,growth inhibition,[9]; [15],34%
same,growth inhibition,[9]; [16],92% (active)
same,growth inhibition,[9]; at 50.0 µM,89.3% (active)
same,growth inhibition,[10]; at 1.2 µM,3%
same,growth inhibition,[10]; at 3.7 µM,28%
same,growth inhibition,[10]; [15],24%
same,growth inhibition,[10]; at 11.0 µM,90% (active)
same,growth inhibition,[10]; at 33.0 µM,96% (active)
same,growth inhibition,[10]; [16],96% (active)
same,growth inhibition,[10]; at 50.0 µM,92% (active)
same,growth inhibition,[10]; at 100.0 µM,98% (active)
same,growth inhibition,[11]; at 1.2 µM,0%
same,growth inhibition,[11]; at 3.7 µM,26%
same,growth inhibition,[11]; at 11.0 µM,91% (active)
same,growth inhibition,[11]; at 33.0 µM,98% (active)
same,growth inhibition,[11]; at 100.0 µM,99% (active)
same,growth inhibition,[12]; at 1.2 µM,2%
same,growth inhibition,[12]; at 3.7 µM,28%
same,growth inhibition,[12]; at 11.0 µM,94% (active)
same,growth inhibition,[12]; at 33.0 µM,98% (active)
same,growth inhibition,[12]; at 100.0 µM,99% (active)
same,growth inhibition,[13]; [15],61%
same,growth inhibition,[13]; [16],98% (active)
same,growth inhibition,[13]; at 50.0 µM,90.5% (active)
same,growth inhibition,[14]; at 1.2 µM,-2%
same,growth inhibition,[14]; at 3.7 µM,18%
same,growth inhibition,[14]; at 11.0 µM,92% (active)
same,growth inhibition,[14]; at 33.0 µM,96% (active)
same,growth inhibition,[14]; at 100.0 µM,98% (active)
